An excerpt weighted towards active compounds, which were near 10% of everything screened.
GPT2 inh: inhibitors of human GPT2 alanine aminotransferase; Q8TD30; Recombinant GPT2, coupled pyruvate oxidase/HRP Amplex Red fluorescence; Potency, µM (highest dose often 57.7 µM), without a hit: at the highest dose activity change, negative = inhibition, most hits filed as inhibitors; 0.25% of 100,000 active; AID 1671188; also: % is scaled to controls: 0 for no effect and ±100 for the full control effect; nearly all actives have a fitted effect of over 60% in size
Target sequence (Q8TD30 whole entry, looked up): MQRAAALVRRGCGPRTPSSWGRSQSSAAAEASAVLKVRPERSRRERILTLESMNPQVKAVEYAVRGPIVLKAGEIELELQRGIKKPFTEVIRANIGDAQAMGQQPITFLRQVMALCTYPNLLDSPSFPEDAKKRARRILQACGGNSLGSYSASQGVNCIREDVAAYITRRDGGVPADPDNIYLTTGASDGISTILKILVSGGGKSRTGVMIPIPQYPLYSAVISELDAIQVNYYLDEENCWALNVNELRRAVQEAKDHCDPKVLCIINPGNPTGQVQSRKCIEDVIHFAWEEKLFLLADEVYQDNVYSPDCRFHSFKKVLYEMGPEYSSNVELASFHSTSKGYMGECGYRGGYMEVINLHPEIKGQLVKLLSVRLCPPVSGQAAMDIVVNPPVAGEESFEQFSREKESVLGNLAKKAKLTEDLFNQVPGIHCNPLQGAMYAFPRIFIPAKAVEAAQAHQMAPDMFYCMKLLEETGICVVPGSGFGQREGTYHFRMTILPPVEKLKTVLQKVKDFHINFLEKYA
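Recombinant GPT2 (10ng/uL) with 250uM a-KG and 2mM L-alanine, 30 min at room temperature, in HEPES pH 7.5 buffer. Pyruvate detected by pyruvate oxidase/HRP/Amplex Red fluorescence after 30 min in the dark; AOA (50uM) as positive control.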
3T3 cytotox: kills NIH 3T3 cells | NIH 3T3 viability, CellTiter-Glo ATP luminescence, 48-72 h | Potency, µM (titrated, usually from 96.7 µM), for the others: at the top dose activity change, negative = cytotoxicity, hits mostly inhibitors | 4.3% of 94,000 active | AID 1345082; also: % is scaled to controls: 0 for no effect and ±100 for the full control effect; nearly all actives have a fitted effect of over 55% in size
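ATP-dependent luminescence (CellTiter-Glo) served as the viability signal for NIH 3T3 cells treated with compound for 48 or 72 hr at 37 °C.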
FLuc inh-1: blocks purified firefly luciferase enzyme activity | P08659 | purified P. pyralis luciferase, luminescence, biochemical | Potency, µM (top dose mostly 115 µM), usual class: inhibitors | 2.5% of 76,000 active; also: % is scaled to controls: 0 for no effect and ±100 for the full control effect; nearly all actives have a fitted effect of over 65% in size
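Luminescence read by CCD imaging after purified firefly luciferase (10nM final) was added to substrate buffer holding 10uM D-luciferin and 10uM ATP, pH 7.5, pre-dosed with compound.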
hNpr1 antagonist: blocks ANP-stimulated signaling of human Npr1 receptor | 1.6% of 76,000 active | Potency, µM (top dose mostly 46.3 µM), inactives show at the highest dose activity change, negative = inhibition, most hits filed as inhibitors | HEK293 hNpr1 GloSensor cGMP, ANP-stimulated luminescence; calls by dose curve; also: % is scaled to controls: 0 for no effect and ±100 for the full control effect; nearly all actives have a fitted effect of over 60% in size
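HEK293 cells stably expressing human Npr1 and cGMP GloSensor pGS-40F, loaded 2 h with 2% GloSensor reagent, given compound 30 min at room temperature. Luminescence read before and 20 min after 0.1 nM hNppA.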
HEK cytotox: kills HEK 293 cells. HEK 293 viability, ATP luminescence (CellTiter-Glo), 48-72 h. Potency, µM (top dose mostly 115 µM), without a hit: top-dose activity change, negative = cytotoxicity, actives largely listed as inhibitors. 6.6% of 94,000 active. AID 1345083; also: % is scaled to controls: 0 for no effect and ±100 for the full control effect; nearly all actives have a fitted effect of over 60% in size
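ATP-coupled CellTiter-Glo luminescence served as viability read-out, recorded 10 min after reagent addition at room temperature. HEK 293 cells, 250 cells/well, had been incubated with pintool-transferred compound for 48 or 72 hr at 37 degree Celsius.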
FLuc SDR -ATP: binders stabilizing firefly luciferase, without ATP; shares compounds with FLuc inh-1; Purified FLuc-C-HiBiT, Nano-Glo HiBiT luminescence, no ATP; Potency, µM (top dose mostly 32.7 µM), inactives show top-dose activation (signal gain), hits mostly activators; 7.8% of 1,300 active; AID 1963318; also: nearly all actives have a fitted effect of over 55% in size
FLuc SDR ATP: firefly luciferase binding stabilization, ATP added | purified FLuc-C-HiBiT + ATP, HiBiT complementation luminescence | Potency, µM (series often up to 32.7 µM), for inactives: at the top dose activation (gain of signal), hits mostly activators | 8.7% of 1,300 active | shares compounds with FLuc inh-1;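 also: signal reports ligand binding via conformational change of the enzyme rather than luciferase catalysis; % of control where 0% means no effect; nearly all actives have a fitted effect of over 55% in size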
FLuc inh-2: firefly luciferase enzyme inhibition; shares compounds with FLuc inh-1; purified FLuc-C-HiBiT enzyme, luciferin luminescence; Potency, µM (top dose mostly 32.7 µM), for inactives: at the top dose activity change, negative = inhibition, usual class: inhibitors; 42% of 1,300 active; AID 1963320; also: % is scaled to controls: 0 for no effect and ±100 for the full control effect; nearly all actives have a fitted effect of over 70% in size
* hit, by the source's call; i = inactive; ? = inconclusive; / = no result given; [ ] = remark or other dose. Unless noted, calls follow the shape of the dose curve; as a rule, active = well fitted curve in the direction sought with a large enough effect; inconclusive = small, poorly fitted or top-dose-only effect, or another doubt; inactive = no such curve, though single readings can be large; an effect the other way counts as inactive or inconclusive. Potency is read from the fitted curve at half-maximal effect.

SMILES | GPT2 inh | 3T3 cytotox | FLuc inh-1 | hNpr1 antagonist | HEK cytotox | FLuc SDR -ATP | FLuc SDR ATP | FLuc inh-2
O=C(O)c1ccc(-c2nnc3ccc(NC(=O)C4CCC4)cn23)cc1 | i | -20.8% | 10µM* | 1.8% | 18.7% | ? | ? | ?
O=C1NCCCCCCN(C(=O)Nc2ccc3c(c2)OCCO3)[C@H]2CCC[C@@H]12 | 3.7% | -17.1% | 1.12µM* | ? | -9.1% | ? | ? | 3.51µM*
O=C(Nc1cccnc1)c1cc(-c2ccc(Cl)cc2)on1 | / | / | / | / | / | 14.7% | 13.7% | ?
COc1cccc(C(=O)N2CCN(C(=O)c3cccc(-c4cccc(OC)c4)c3)CC2)c1 | -5.0% | ? | / | / | ? | / | / | /
CC(C)c1cnc(N2CCC(COc3ccc4c(cnn4CCC(=O)O)c3)CC2)nc1 | 3.6%[88.5 µM] | ? | 14.1µM* | 1.4%[70.6 µM] | ? | 15.3%[49.3 µM] | 9.0%[49.3 µM] | ?
CCn1nccc1C(=O)N1CC(Oc2cccc(-c3nc(C)no3)c2)C1 | i | -27.6% | i | -2.8% | ? | / | / | /
Cc1ccc(Nc2ccnc(N3CCC(N[S+](=O)([O-])c4c(C)noc4C)CC3)n2)cc1 | i | ? | / | / | ? | / | / | /
CCC(C)(C)NC(=O)c1cccc2c1CCN2C(=O)Nc1cccc(C)c1 | -21.8% | -26.8% | 7.94µM* | -21.8% | ? | ? | 11.1µM* | 7.85µM*
O=C(O)c1ccc(-c2noc(-c3ccccc3Cl)n2)cc1 | / | / | / | / | / | 30.3% | 1.57µM* | 1.11µM*
CCC1(O)CCC12CCN(C(=O)c1ccc(OC)cc1)CC2 (stereo unspecified) | 2.0% | -20.4% | / | / | -12.1% | / | / | /
Cc1cc(-c2cc3c(cn2)CN(Cc2cnc[nH]2)CCN3)ccn1 | / | / | / | / | / | 28.8%[49.3 µM] | 19.0%[49.3 µM] | 18µM*
NC(=O)C1CCCN(c2ncnc3c2cnn3-c2ccccc2)C1 (stereo unspecified) | / | / | / | / | / | ? | ? | 11.1µM*
Cc1ccc([S+](=O)([O-])N2CCc3nc(-c4ccccc4)nc(-c4ccc(Cl)cc4)c3C2)cc1 | ? | i | / | / | -7.9% | / | / | /
COc1cccc(C(=O)NC2CCN(Cc3cccc(-c4cccc(C)c4)c3)CC2)c1 | 1.6% | ? | / | / | ? | / | / | /
Cn1cc(-c2ccc(Cl)cc2)cc1C(=O)O | i | ? | ? | -4.1% | ? | 10.1% | 9.6% | -14.8%
O=C(CSc1nnc2[nH]c(=O)cc(-c3ccccc3)n12)Nc1ccc(OC(F)(F)F)cc1 | / | / | / | / | / | 19.5% | 15.0% | 7µM*
CN1CCN(c2ccc(-c3cc4c(ccn4C)c(C(=O)NCCN4CCNC4=O)n3)cc2)CC1 | 0.6% | ? | 4.47µM* | 5.8% | ? | 24.7% | 16.0% | ?
Cc1ccc(-c2noc([C@@H]3Cc4nc[nH]c4CN3C(=O)Nc3cccc(F)c3)n2)cc1 | -25.7%[88.5 µM] | ? | 10µM* | ? | 79.4µM* | 16.4%[49.3 µM] | 14.1%[49.3 µM] | ?
C=C1[C@H](CO)[C@@H](O)C[C@@H]1n1cnc2c(=O)[nH]c(N)nc21 | -8.1% | / | / | / | / | 13.0% | 9.6% | 5.8%
COc1ccc(-c2cc(N3CCCC(NC(=O)c4cc(OC)c(OC)c(OC)c4)C3)n[nH]2)cc1 (stereo unspecified) | ? | ? | 6.31µM* | -3.7% | ? | 30.2% | 16.3% | 5.56µM*
O=C(CC(c1cccc2c1OCO2)c1c[nH]c2ccccc12)NCc1ccccc1 (stereo unspecified) | i | ? | i | -19.6% | ? | / | / | /
CC1CCCCN1c1ncnc2c1cnn2-c1ccccc1 (stereo unspecified) | / | / | / | / | / | 11.1µM* | ? | 1.11µM*
O=C1NCCCCCCN(C(=O)Nc2ccc3c(c2)OCCO3)[C@H]2CCCC[C@@H]12 | i | -11.6% | 4.47µM* | ? | -0.3% | 26.9% | ? | 8.81µM*
O=C(NCC(F)F)c1nc2cccnc2n(C2CC2)c1=O | -4.0%[88.5 µM] | ? | / | / | ? | / | / | /
CCCc1ccc2oc(C(=O)NCCc3nncn3CC)c(C)c2c1 | 0.2% | ? | 3.55µM* | -15.5% | ? | 13.4% | 15.2% | ?
SMILES | GPT2 inh | 3T3 cytotox | FLuc inh-1 | hNpr1 antagonist | HEK cytotox | FLuc SDR -ATP | FLuc SDR ATP | FLuc inh-2
Cc1ccn2c(Nc3ccc(C(C)C)cc3)c(-c3cccs3)nc2c1 | / | / | / | / | / | 17.1% | 14.7% | ?
Cc1cc2nc(-c3cccc(NC(=O)COc4ccc(C(C)C)cc4)c3)oc2cc1C | / | / | / | / | / | 28.3% | ? | ?
Cc1ccc(NC(=O)c2ccc(CN3C(=O)NC4(CCOCC4)C3=O)cc2)cc1C | i | -15.4% | 10µM* | ? | ? | ? | 13.9% | ?
Cc1cccc(NC(=O)N2CCc3c(C(=O)N4CCN(C)CC4)cccc32)c1 | i | -9.5% | 7.08µM* | -25.3% | ? | 22.5% | 2.48µM* | 1.76µM*
Cc1ccc(C(=O)Nc2ccccc2C(=O)O)cc1S(=O)(=O)N1CCCCCC1 | / | / | / | / | / | ? | ? | 2.79µM*
O=C(Nc1ccc2c(c1)OCCO2)C1CN(S(=O)(=O)C2CC2)CC12CCCCC2 (stereo unspecified) | i | -22.2% | 1.12µM* | ? | ? | ? | ? | 4.42µM*
O=c1c2c(n(Cc3ccccc3)n1-c1ccccc1)CN(Cc1ccc3[nH]ccc3c1)CC2 | -3.5%[88.5 µM] | ? | i | -0.8%[70.6 µM] | ? | / | / | /
COCCOc1nc(N)c2[nH]c(=O)n(Cc3ccc(C(=O)O)cc3)c2n1 | / | / | / | / | / | 12.1%[11.8 µM] | 7.0%[11.8 µM] | -1.2%[11.8 µM]
CCc1ccc(Cc2ccc3c(c2)[C@]2(OC3)O[C@H](CO)[C@@H](O)[C@H](O)[C@H]2O)cc1 | i | / | / | / | / | / | / | /
COC(=O)c1ccc2nc(C[C@@H]3C[C@@H](C(C)C)[C@H](CNC4CCOCC4)C=C3C)[nH]c2c1 | -7.7% | ? | i | 1.2% | ? | / | / | /
Cc1ccccc1S(=O)(=O)N1CCN(C2CCN(CCC(C)C)C2=O)CC1 (stereo unspecified) | i | -21.7% | i | -3.2% | ? | / | / | /
COc1cc(NC(=O)c2ccc(-c3ncn[nH]3)cc2)ccc1NC(=O)C(C)(C)C | i | ? | 11.2µM* | -13.6% | 25.1µM* | 18.2% | 11.9% | ?
Cc1ccc(C(=O)N2CCC(Cc3nc(-c4cnccn4)no3)CC2)cc1C | i | ? | i | -6.8% | -29.7% | / | / | /
CC(C)CC(C)NC(=O)c1ccc(Cn2ccn3nc4c(c3c2=O)CCCC4)cc1 (stereo unspecified) | i | ? | i | 0.0% | ? | / | / | /
O=C1CCC2(CCCO2)CCN1Cc1ccccc1 (stereo unspecified) | -3.9%[11.5 µM] | -7.6% | i | 4.8% | -21.6% | / | / | /
